Source: PubChem (National Center for Advancing Translational Sciences (NCATS))
Cycloheximide cs = affects cycloheximide protein synthesis inhibition readout, counter-screen; max response, %; hit rate 12% among 300,000; cell reporter, cycloheximide protein synthesis inhibition counterscreen; AID 2314; in the data active = max response mostly above about 13%, no sharp cut-off; inactive = mostly below about 14%; also: read at 38.3 µM for the half of the compounds with a filed dose
LASV entry inh = Lassa virus entry inhibition | Lassa virus pseudotype entry inhibition, cell reporter | Potency, µM (highest dose often 37.9 µM), usual class: inhibitors | hit rate 1.2% among 300,000; calls by dose curve; tested in HEK293 cells; also: nearly all actives have a fitted effect of over 50% in size
MARV entry inh = inhibitors of Marburg virus binding or cell entry. Marburg virus pseudotyped entry inhibition, cell reporter. Potency, µM (top dose mostly 37.8 µM), most hits filed as inhibitors. hit rate 1.8% among 300,000; calls by dose curve; tested in HEK293 cells
Shiga toxin inh = Shiga toxin inhibition | inhibition, % at 38.7 µM | Vero cells, Shiga toxin protein synthesis inhibition reporter | hit rate 9.2% among 290,000; in the data active = inhibition mostly above about 28%, no sharp cut-off; inactive = mostly below about 43%
Each line names hits and unclear results; the compound was inactive in the other large screens; ! = not confirmed by another sample. Rows were chosen to be rich in hits. Some 12% of all compounds tested hit in one or more screens of this group.

COc1ccc(Nc2c(C)cccc2C)cc1	none
O=C(CCCCCn1c(=S)[nH]c2ccc(N3CCOCC3)cc2c1=O)NCc1cccc(Cl)c1	MARV entry inh inconclusive
CC(C)c1ccc(NC(=O)NCc2ccc(F)cc2)cc1	none (no result: LASV entry inh, MARV entry inh)
CCOC(=O)CC(NC(=O)c1cc2c(=O)n3cccc(C)c3nc2s1)c1ccc(OCC)c(OC)c1 (stereo not given)	none (no result: Cycloheximide cs, Shiga toxin inh)
Cc1cc(=O)n2nc(N3CCCC(C(=O)NCc4cccc(Br)c4)C3)sc2n1 (stereo not given)	none
NC(=O)c1cc[n+](CC2=C(C(=O)O)N3C(=O)[C@@H](NC(=O)[C@@H](c4ccccc4)S(=O)(=O)[O-])[C@H]3SC2)cc1	LASV entry inh inconclusive (no result: Cycloheximide cs, Shiga toxin inh)
CCOCCCN(Cc1ccco1)S(=O)(=O)c1cc2c(cc1Cl)NC(=O)CO2	none (no result: Cycloheximide cs, MARV entry inh, Shiga toxin inh)
COc1ccc(C2NC(=O)CCC2[N+](=O)[O-])c(OC)c1OC (stereo not given)	none (no result: LASV entry inh, MARV entry inh)
C=C(C)[C@@]12OC3(c4ccccc4)O[C@@H]1[C@@H]1[C@@H]4O[C@]4(CO)[C@@H](O)[C@]4(O)C(=O)C(C)=C[C@H]4[C@@]1(O3)[C@H](C)[C@H]2OC(=O)/C=C/C=C/c1ccccc1	none (no result: LASV entry inh, MARV entry inh)
Cc1ccc(NS(=O)(=O)c2cc(NC(=O)C(C)Oc3ccccc3)ccc2C)c(C)c1 (stereo not given)	LASV entry inh inconclusive, MARV entry inh 4.6µM
CC(=O)N1c2ccc(S(=O)(=O)N3CCCCC3)cc2CC1C(=O)NCc1cccc(Cl)c1 (stereo not given)	LASV entry inh inconclusive
Cc1ccc(C)c(CSc2c(C(C)C)cnc3c2c(=O)n(C)c(=O)n3C)c1	none (no result: Cycloheximide cs, MARV entry inh, Shiga toxin inh)
Cn1ncc2c(Nc3ccc(-c4ccccc4)cc3)ncnc21	Cycloheximide cs 41, LASV entry inh 3.7µM, MARV entry inh 2.9µM, Shiga toxin inh 76
C[C@H]1Cc2c(COc3ccccc3)nc3c(c2CO1)CN(C(=O)C1CCCCC1)CC3	none (no result: Cycloheximide cs, LASV entry inh, Shiga toxin inh)
Fc1ccc2nc(N3CCCC3)sc2c1	Cycloheximide cs 44, Shiga toxin inh 85 (no result: LASV entry inh)
COc1ccc(CNC(=O)Cn2c(SCC(=O)Nc3ccc(OC)cc3)nc3ccccc32)cc1	none (no result: Cycloheximide cs, MARV entry inh, Shiga toxin inh)
O=c1oc2ccccc2cc1-c1csc(Cc2nc(-c3ccc(Cl)cc3)cs2)n1	LASV entry inh inconclusive, MARV entry inh inconclusive
COC(=O)C(C)Oc1ccc(Cl)c(CN2OCC(C)(C)C2=O)c1 (stereo not given)	none (no result: Cycloheximide cs, Shiga toxin inh)
O=[N+]([O-])c1ccc(/C=N/N2CCCCC2)cc1	Cycloheximide cs 34.3, Shiga toxin inh 127.5 (no result: LASV entry inh, MARV entry inh)
COc1ccc(NC(=S)Nc2ncccc2C)c(OC)c1	Cycloheximide cs 63
Cc1c(C(=O)O/N=C(\N)c2ccccn2)cccc1[N+](=O)[O-]	Cycloheximide cs 21.5, LASV entry inh inconclusive, MARV entry inh inconclusive
O=C(c1cc(COc2ccc(F)cc2Cl)on1)N1C[C@H]2CC[C@H]1C2	Cycloheximide cs 40, LASV entry inh inconclusive, Shiga toxin inh 66
CCOc1ccc(OCCC(=O)OC(C)C(=O)Nc2ccc(C(C)=O)cc2)cc1 (stereo not given)	none
CC(C)=CCCC1(C)C=Cc2c(c(C)cc3c2[nH]c2cc(O)ccc23)O1 (stereo not given)	none (no result: LASV entry inh, MARV entry inh)
OCC1(CCc2ccccc2)CCCN(CCCc2ccccc2)C1 (stereo not given)	LASV entry inh inconclusive, MARV entry inh inconclusive
Cc1ccc(Oc2ccc(NS(=O)(=O)c3cccc(C(=O)O)c3)cc2)cc1	none (no result: Cycloheximide cs, Shiga toxin inh)
O=C(CSCC(=O)N1CCCCC1)Nc1nc(-c2cccs2)cs1	Cycloheximide cs 20 (no result: LASV entry inh, MARV entry inh)
CN1CCN(c2ccc(NC(=O)c3ccc4ccccc4c3)cc2)CC1	Cycloheximide cs 31, LASV entry inh inconclusive, MARV entry inh inconclusive, Shiga toxin inh 85
CN(C1CCCCC1)S(=O)(=O)c1ccc(NC(=S)NC(=O)c2cccs2)cc1	MARV entry inh 18µM
Cc1cc(NC(=O)CSc2nc3cc(C)c(C)cc3cc2C)no1	MARV entry inh inconclusive
O=C(/C(N=Nc1cccc([N+](=O)[O-])c1)=C(/O)c1ccc(Br)cc1)C(F)(F)F	Cycloheximide cs 22, Shiga toxin inh 86 (no result: LASV entry inh, MARV entry inh)
CN(C)C(=S)SC(=S)N(C)C	none (no result: LASV entry inh, MARV entry inh)
O=C(Nc1ccc(NC(=O)c2ccco2)c(Cl)c1)c1ccccc1	Cycloheximide cs 47, Shiga toxin inh 79 (no result: LASV entry inh, MARV entry inh)
CC(=O)Nc1ccc2c(c1)nc(C)n2-c1ccccc1	Cycloheximide cs 13 (no result: LASV entry inh, MARV entry inh)
Cc1ccc(-c2cc(C(=O)Nc3cnn(C(C)C)c3)no2)cc1	Cycloheximide cs 22
Cc1csc2nc(COc3ccc(NC(=O)COc4ccc(F)cc4)cc3)cc(=O)n12	none (no result: Cycloheximide cs, Shiga toxin inh)
CCCn1c(CCC(=O)Nc2cc(OC)cc(OC)c2)nc2cccnc21	none (no result: Cycloheximide cs, Shiga toxin inh)
CCc1c(C(=O)N/N=C/c2ccc(C)o2)csc1C	Cycloheximide cs 18
O=C(NC(=S)Nc1ccccc1Cl)c1ccco1	Cycloheximide cs 44, MARV entry inh inconclusive, Shiga toxin inh 90
COCC(C)n1c(C)cc(C(=O)CSc2nnc(Nc3ccccc3F)s2)c1C (stereo not given)	LASV entry inh inconclusive, MARV entry inh inconclusive
CCOC(=O)Cc1csc(NC(=O)C(NC(=O)C2CCCCC2)C(C)C)n1 (stereo not given)	none
O=C(/C=C/c1ccccc1[N+](=O)[O-])NCc1ccccc1Cl	Cycloheximide cs 50, MARV entry inh inconclusive
CC(=O)c1ccc(OCC(=O)Nc2ccc3c(c2)CCC3)cc1	Cycloheximide cs 19.7
CC(=O)c1ccc(NS(=O)(=O)c2ccc(-n3cccn3)cc2)cc1	none (no result: Cycloheximide cs, MARV entry inh, Shiga toxin inh)
COc1ccc2nc(NC(=O)C3COc4ccccc4O3)sc2c1 (stereo not given)	Cycloheximide cs 29.8, Shiga toxin inh 77.1 (no result: LASV entry inh, MARV entry inh)
O=[N+]([O-])c1cccc(NC(=S)NCCc2ccccc2)c1	Cycloheximide cs 39, MARV entry inh inconclusive, Shiga toxin inh 60
O=C(NC12CC3CC(CC(C3)C1)C2)N1CCC(O)CC1	none
COc1ccc(S(=O)(=O)NCC(c2ccco2)N2CCN(c3ccccc3F)CC2)cc1OC (stereo not given)	none (no result: Cycloheximide cs, MARV entry inh, Shiga toxin inh)
O=C(c1cccc(S(=O)(=O)Nc2ccccc2F)c1)N1CCN(c2ccccc2F)CC1	MARV entry inh inconclusive
Cc1cc(C(=O)N2CCN(S(=O)(=O)c3ccc(C)c(C)c3)CC2)no1	none (no result: Cycloheximide cs, Shiga toxin inh)
Cc1nn(-c2nc3ccccc3[nH]2)c(N)c1-c1ccc(Cl)cc1	Cycloheximide cs 46.3, MARV entry inh inconclusive, Shiga toxin inh 82.4
CC(C)NC(=O)c1cc2c(s1)CCCC2	Cycloheximide cs 17.9, LASV entry inh inconclusive, Shiga toxin inh 43.7
Cc1ccc(OCC(=O)Nc2ccc(C)c(S(=O)(=O)N3CCCCC3)c2)c([N+](=O)[O-])n1	LASV entry inh inconclusive, MARV entry inh 1.12µM
O=C1c2ccccc2C(=O)N1CCCOc1ccccc1	Cycloheximide cs 39, MARV entry inh inconclusive, Shiga toxin inh 90
Clc1cccc(-c2nc(-c3ccccn3)no2)c1	LASV entry inh 1.8µM, MARV entry inh inconclusive
Cc1c(NC(=O)c2ccco2)cccc1-c1nc2cccnc2s1	Cycloheximide cs 16 (no result: LASV entry inh, MARV entry inh)
COc1ccc(-c2cc(-c3ccccc3)n[nH]2)c(O)c1	Cycloheximide cs 32, LASV entry inh inconclusive, MARV entry inh inconclusive, Shiga toxin inh 82
COc1ccc(C2/C=C\CN(S(=O)(=O)c3ccc(-c4ccccc4)cc3)CC(=O)N2Cc2ccc(F)cc2)cc1 (stereo not given)	Shiga toxin inh 68! (no result: LASV entry inh, MARV entry inh)
CCCCNC(=O)Nc1nc2ccccc2s1	MARV entry inh inconclusive, Shiga toxin inh 70.6
O=C(O)c1nn(CC(=O)N2CCC(Cc3ccccc3)CC2)c(=O)c2ccccc12	none (no result: LASV entry inh)
COc1cc(C(=O)N/N=C/c2ccccn2)cc(OC)c1OC	MARV entry inh inconclusive
CCOc1cccc(/C(O)=C2/C(=O)C(=O)N(CCOC)C2c2ccco2)c1 (stereo not given)	Cycloheximide cs 20, Shiga toxin inh 45
Cc1ccc(OCc2cc(C(=O)NCc3cn4ccccc4n3)no2)cc1C	Cycloheximide cs 20, Shiga toxin inh 37 (no result: LASV entry inh, MARV entry inh)
COC(=O)C(Cc1ccc(OC(=O)c2ccccc2Cl)cc1)N1Cc2ccccc2C1=O (stereo not given)	Cycloheximide cs 21.9, LASV entry inh inconclusive, MARV entry inh inconclusive
Cc1ccccc1NC(=O)CCCNC(=O)c1ccc(Cl)cc1	none
CNC(=O)c1cc2c(s1)CCCCCC2	none
